Screening results as filed in PubChem BioAssay.
Rows were chosen to be rich in hits. Some 2.8% of all compounds tested hit in one or more screens of this group.
MsrA inh: bovine MsrA enzyme inhibitors, primary screen, biochemical, absorbance, HTS | purified bovine MsrA, absorbance read-out | inhibition, % at 15.5 µM | 360,000 tested, 0.75% active; in the data active = inhibition above about 4.5%;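 also: 0% = vehicle wells with enzyme and 100% = reference inhibitor wells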
MsrA act: bovine MsrA enzyme activators, primary screen, biochemical, absorbance, HTS; purified bovine MsrA, absorbance read-out; activation, % at 10.6 µM; 360,000 tested, 0.3% active; Methionine sulfoxide reductase A (Bos taurus); in the data active = activation above about 7.5%;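 also: 0% = vehicle and 100% = reference activator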
sPLA2-III inh: human group III sPLA2 inhibitors, primary screen, biochemical, QFRET, BODIPY PC-A2 liposome substrate; Group 3 secretory phospholipase A2 (Homo sapiens), Q9NZ20; QFRET BODIPY PC-A2 liposome hydrolysis, fluorescence; inhibition, % at 12.2 µM; 370,000 tested, 0.56% active;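 active = inhibition above mean plus 3 SD of compounds lying within the high and low control bounds, cut at about 19% in these data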;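 also: 0% = median of test compound wells and 100% = no enzyme DMSO wells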
Target sequence (Q9NZ20 whole entry, looked up): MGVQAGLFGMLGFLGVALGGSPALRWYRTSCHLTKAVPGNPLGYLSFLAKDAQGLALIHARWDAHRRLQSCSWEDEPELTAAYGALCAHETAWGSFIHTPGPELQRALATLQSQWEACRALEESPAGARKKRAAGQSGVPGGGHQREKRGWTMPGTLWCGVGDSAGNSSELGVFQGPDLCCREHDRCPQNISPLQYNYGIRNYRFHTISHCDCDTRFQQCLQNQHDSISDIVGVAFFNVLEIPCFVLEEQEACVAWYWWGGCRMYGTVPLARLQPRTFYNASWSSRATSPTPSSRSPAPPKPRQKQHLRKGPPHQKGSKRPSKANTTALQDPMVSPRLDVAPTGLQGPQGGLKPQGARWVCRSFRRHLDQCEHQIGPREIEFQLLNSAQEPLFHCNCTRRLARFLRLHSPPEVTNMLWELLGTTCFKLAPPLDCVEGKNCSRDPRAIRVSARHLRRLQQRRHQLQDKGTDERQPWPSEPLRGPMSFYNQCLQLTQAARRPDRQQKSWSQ
rCAG binder: binders of r(CAG) RNA repeats, primary screen, biochemical, fluorescence | r(CAG) RNA repeat, TO-PRO-1 dye displacement fluorescence | inhibition, % at 3 µM | AID 651821, 2012 | 370,000 tested, 1.3% active;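 active = inhibition above the plate cutoff, the mean of all test compounds on that plate plus 3 SD, cut at about 35% in these data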;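 also: 0% = DMSO alone and 100% = 100 µM mitoxantrone as full dye displacement; higher means more dye released from RNA so lower well fluorescence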
sPLA2 confirm: human group III sPLA2 inhibitors, confirmation, biochemical, QFRET, triplicate; shares compounds with sPLA2-III inh; recombinant hGIII-sPLA2, BODIPY PC-A2 QFRET fluorescence; inhibition, % at 12.2 µM; 2,000 tested, 34% active;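 active = mean inhibition across triplicates above the hit cutoff set in the earlier primary screen, cut at about 19% in these data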;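 also: 0% = enzyme with DMSO and 100% = DMSO wells lacking enzyme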
535nm interf: 535nm fluorescence optical interference, confirmation, artefact control for HGIII-sPLA2 inhibitor project, biochemical, QFRET; inhibition, % at 12.2 µM; BODIPY FL product fluorescence interference; shares compounds with sPLA2-III inh; 2,000 tested, 8.5% active;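 active = average inhibition above the solvent-only control mean plus 3 SD, cut at about 6% in these data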;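 also: 0% = DMSO with substrate plus product and 100% = DMSO with substrate alone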
BODIPY interf DR: 535nm fluorescence optical interference, dose response, artefact control for HGIII-sPLA2 inhibitor project, biochemical, QFRET. shares compounds with sPLA2-III inh. BODIPY FL product fluorescence interference, cell-free. IC50, µM. 240 tested, under 10 active;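 active = IC50 at or below 10 µM; inactive = IC50 above 10 µM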
Numbers without * were called inactive.

For CCOc1ccc(NC(=O)NNC(=O)c2ccc3ccccc3c2O)cc1 the results were MsrA inh 1, MsrA act -4, sPLA2-III inh 21*, rCAG binder 29, sPLA2 confirm 24* and 535nm interf 1.
O=c1ccn([C@@H]2O[C@H](CNCC3=Cc4cc(O)ccc4OC3)[C@@H](O)[C@H]2O)c(=O)[nH]1 was read as MsrA inh 1, MsrA act -2, sPLA2-III inh 20*, rCAG binder 15, sPLA2 confirm 1 and 535nm interf -5.
`O=C(Nc1ccccc1)c1cc(C2CCCN(C(=O)C3CC3)C2)on1` (stereo not drawn) gave MsrA inh -1, MsrA act 1, sPLA2-III inh 4 and rCAG binder -1.
COc1ccc(C=C2NC(=S)NC2=O)cc1 was read as MsrA inh 3, MsrA act 1, sPLA2-III inh 25*, rCAG binder 1, sPLA2 confirm 11 and 535nm interf -3.
Screening O=C(NCCSc1ccccc1)c1ccccc1Cl returned MsrA inh 1, MsrA act -8, sPLA2-III inh 6 and rCAG binder 10.
`CCC[C@@H]1C=C(C(=O)OCC)[C@H](c2ccccc2)N1S(=O)(=O)c1ccc(C)cc1` gave MsrA inh 1, MsrA act -7, sPLA2-III inh -9 and rCAG binder 1.
For CN(CCO)C1=NS(=O)(=O)c2cc([N+](=O)[O-])ccc21 the results were MsrA inh 2, MsrA act 3, sPLA2-III inh -1 and rCAG binder 1.
Screening CCc1c(-c2n[nH]c(=S)n2Cc2ccccc2)csc1C returned MsrA inh 0, MsrA act -2, sPLA2-III inh 20*, rCAG binder 7, sPLA2 confirm 33*, 535nm interf 3 and BODIPY interf DR >122.
OCC1(CCOc2ccccc2)CCN(CC2=Cc3cc(Cl)ccc3OC2)CC1 was read as MsrA inh 0, MsrA act -2, sPLA2-III inh -11 and rCAG binder -6.
For COc1cccc(C(=O)NCCCNC(=O)c2cccc(OC)c2)c1 the results were MsrA inh 1, MsrA act -2, sPLA2-III inh 17 and rCAG binder -4.
For CC(=O)c1c(C)cc(C)c(CSc2nnc(-c3ccco3)o2)c1C the results were MsrA inh -1, MsrA act -1, sPLA2-III inh -8 and rCAG binder -3.
`CCN1CCN(CCCNC(=O)c2cn(CCOC)c(=O)c3c2c2ccccc2n3C)CC1` gave MsrA act -1.
Screening Cc1cc(C(=O)CSc2nnnn2C)c(C)n1Cc1ccco1 returned MsrA inh 1, MsrA act -1, sPLA2-III inh -6 and rCAG binder -1.
`O=c1c(-c2ccco2)nc2ccccc2n1C(c1ccccn1)c1nc2ccccc2[nH]1` (stereo not drawn) gave MsrA inh 3, sPLA2-III inh 23*, rCAG binder 24, sPLA2 confirm 5 and 535nm interf -1.
For Cc1cc(/C=C(\C#N)C(=O)Nc2ccccc2)c(C)n1-c1ccc(C(=O)O)cc1 the results were MsrA inh 1, MsrA act -6, sPLA2-III inh 2 and rCAG binder 3.
CCOC(=O)C1CCCN(c2c(NCC3CCCN3CC)c(=O)c2=O)C1 (stereo not drawn) was read as MsrA inh 0, MsrA act -10, sPLA2-III inh 3 and rCAG binder -1.
Screening COC(=O)N/N=C/c1c(C)nn(-c2cccc(Cl)c2)c1Cl returned MsrA inh 0, MsrA act -1, sPLA2-III inh 20*, rCAG binder -5, sPLA2 confirm 5 and 535nm interf -6.
`CCC(C(=O)OCCOCCN(CC)CC)c1ccccc1` (stereo not drawn) gave MsrA inh 0, MsrA act -7, sPLA2-III inh 20*, rCAG binder -2, sPLA2 confirm 6 and 535nm interf -8.
